CCHFV vOTU inh: CCHFV vOTU protease inhibitors, primary screen, biochemical, Pep-AMC substrate, fluorescence | Crimean-Congo hemorrhagic fever virus L polyprotein viral ovarian tumor (vOTU) protease … | inhibition, % at 11.5 µM | 0.55% of 370,000 active; also: 0% = vehicle wells with enzyme and 100% = no enzyme wells
FBA Mtb inh: Mtb FBA enzyme inhibitors, primary screen, biochemical, fluorescence, strain H37Rv; purified M. tuberculosis FBA, fluorescence read-out; inhibition, % at 1 µM; 2.3% of 360,000 active; AID 588726, 2011; in the data active = inhibition above about 27%;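 also: 0% = vehicle and 100% = reference inhibitor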
Target sequence (P9WQA3 whole entry, looked up): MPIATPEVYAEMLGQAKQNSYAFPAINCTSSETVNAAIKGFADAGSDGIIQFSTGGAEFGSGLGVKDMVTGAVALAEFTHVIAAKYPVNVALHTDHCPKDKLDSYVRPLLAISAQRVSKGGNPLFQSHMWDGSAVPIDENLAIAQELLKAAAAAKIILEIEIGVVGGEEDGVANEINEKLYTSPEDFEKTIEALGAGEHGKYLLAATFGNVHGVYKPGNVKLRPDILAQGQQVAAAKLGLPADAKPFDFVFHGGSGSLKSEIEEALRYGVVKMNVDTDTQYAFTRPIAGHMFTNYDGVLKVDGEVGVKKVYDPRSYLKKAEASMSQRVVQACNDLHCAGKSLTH
BH1578 lux ind: inducers of Vibrio cholerae quorum light production without autoinducers, primary screen, BH1578 luxS cqsA deficient, single point; V. cholerae BH1578 lux reporter, luminescence, 6 h; activation, % at 18.7 µM; 0.16% of 350,000 active; AID 588436, 2011; in the data active = activation mostly above about 9.7%, no sharp cut-off
GDH-TPI inh: GDH-TPI coupling enzyme inhibitors, primary screen, artefact control for M. tuberculosis FBA inhibitor project, biochemical, absorbance, full deck; GDH-TPI coupled enzyme counterscreen, NADH absorbance; inhibition, % at 4.8 µM; 1.2% of 360,000 active;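 also: 0% = DMSO wells and 100% = wells lacking the enzyme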
The depositor's hits bear a star; i = inactive; nt = not tested or not shown; + = active, no number. Hits are enriched below; roughly 3.9% of the tested compounds scored in any of these assays. Rule as the data show it, unless noted: active = inhibition above about 30%; inactive = the rest.

SMILES	CCHFV vOTU inh	FBA Mtb inh	BH1578 lux ind	GDH-TPI inh
CNC(=O)CSCc1cnn(-c2ccccc2)c1-n1cccc1	0.7	0.8	-0.3	-2.2
CCN1CCN(S(=O)(=O)c2ccc(Cl)c(C(=O)NC3CC3)c2)CC1	-7.3	-0.3	i	10.0
CCOc1cccc2sc(=NC(=O)c3ccco3)n(CC(=O)OC)c12	-12.7	9.0	i	80.5*
CC1=C(O)C(=O)C(C2=C(O)C(=O)C(C)=C(O)C2=O)=C(O)C1=O	4.2	4.3	-0.3	49.0*
CCOc1ccc2nc(NC(=O)c3ccc(OC)c(S(=O)(=O)N4CCOCC4)c3)sc2c1	-5.7	-1.6	44.4*	7.1
Cc1cc(=O)oc2c3c(cc(OCC(=O)NCC4CCC(C(=O)O)CC4)c12)OC(C)(C)CC3 (centres undefined)	-206.4	+	-0.4	16.7
O=C(CN(Cc1ccc(F)cc1)C(=O)CNS(=O)(=O)c1ccc(F)cc1)NCc1ccco1	-3.2	-3.1	-0.2	0.4
Cn1c(NC(=O)c2ccccc2NC(=O)C(C)(C)C)nc2ccccc21	1.7	7.8	-0.3	33.8*
COc1cc(/C=N/NC(=O)C2=NNC(=O)C2C)ccc1O (centres undefined)	0.5	-0.6	-2.4	21.9
CC(C)N1CC2(c3ccccc3)CN(C(C)C)CC(c3ccccc3)(C1)C2=O	-3.2	2.2	i	9.7
CCOC(=O)c1c(C)oc2ccc(OC(=O)COc3c(F)c(F)c(F)c(F)c3F)cc12	8.8	2.7	0.8	-4.6
Cc1ccccc1OCC(=O)NCCC(=O)O	-17.4	-0.1	i	6.6
Cc1ccc(OCC(=O)N/N=C\c2ccc(O)c([N+](=O)[O-])c2)c([N+](=O)[O-])c1	4.5	-5.0	-0.3	16.3
Cc1nc2c(C)cccn2c(=O)c1NC(=O)c1ccco1	13.0	-0.7	i	14.1
CCCCNC(=O)Nc1c(C(=O)OC)[nH]c2ccc(C)cc12	11.9	6.8	7.1	3.4
COc1ccc(C(=O)Nc2nnc(S(=O)(=O)N3CCCCCC3)s2)cc1OC	-0.3	4.1	-0.1	47.0*
Cc1cc(SCc2cc(=O)n3ccsc3n2)nc2ccccc12	-2.1	0.2	0.3	14.8
Cc1cc(=O)oc(C)c1C(=O)NCc1c(F)cc(F)cc1F	-9.4	-1.2	i	36.0*
CNc1cncc(-c2ccc(CN(C)C)cc2)n1	-299.8	+	-3.7	5.8
CC(=O)Nc1cnc(-c2ccc3c(c2)OCO3)cn1	24.4	0.9	3.4	13.8
CCN(CC)C(=O)CC[C@H]1CC[C@]2(CCCN(CC3CC3)C2)O1	-1.4	nt	nt	nt
O=C(COc1ccc2c3c(c(=O)oc2c1)CCCC3)NCc1cccnc1	-7.2	7.3	-0.3	0.0
O=[N+]([O-])c1ccc(O)c(/C=N/Nc2ccccn2)c1	13.2	-6.8	-2.7	38.0*
CCNC(=S)N(Cc1ccc2c(c1)OCO2)C1CC(=O)N(c2ccc(OC)cc2)C1=O (centres undefined)	14.7	0.7	50.0*	-6.0
CC(=O)Nc1ccc(C=NNc2ccc(S(=O)(=O)Nc3ccccc3C(=O)O)cc2[N+](=O)[O-])cc1	15.0	-2.0	i	48.5*
SMILES	CCHFV vOTU inh	FBA Mtb inh	BH1578 lux ind	GDH-TPI inh
Cc1cc(OCC(=O)N2CCC(C(=O)O)(c3ccccc3)CC2)c2c(C)c(C)c(=O)oc2c1	-20.1	64.0*	0.4	-1.0
CC(C)(C)NC(=O)c1ccc2c3c(cccc13)CC2	-10.4	12.6	i	8.6
O=C(N/N=C/C=C/c1ccccc1)c1ccncc1	15.5	2.2	i	37.4*
Cc1ccccc1-n1nc(C)c(N=O)c1N	-3.5	113.5*	-0.4	5.1
Cc1cc(C)cc(N(C(=O)c2snc(C(N)=O)c2N)C(C(=O)NCC2CCCO2)c2cccs2)c1 (centres undefined)	-16.6	5.9	0.0	3.8
N#Cc1c(-c2ccccc2)cc(C2CC2)nc1N	-18.5	13.3	-0.5	15.0
COc1ccc(C(=O)N/C(=C\c2cn(C)c3ccccc23)C(=O)NCCCn2ccnc2)cc1	18.5	-1.2	0.5	41.4*
COc1cc(CNC2CCCC2)c(Br)cc1OC1CCCC1	4.3	3.0	-0.3	2.5
Cc1ccc(NS(=O)(=O)c2cccc(C(=O)n3ncc(C#N)c3N)c2)c(C)c1	-5.5	-2.2	-1.8	-5.0
CC(C)N(Cc1cnn(C)c1)Cc1nc(COc2ccccc2)no1	-11.9	5.2	i	1.9
CC(=O)Nc1ccc(S(=O)(=O)N(C)CC(=O)OCC(=O)N2CCc3ccccc32)cc1	11.4	-1.0	i	8.7
COc1ccc(/C=N/NC(=O)c2cccnc2)c2ccccc12	-5.5	3.4	i	36.0*

From PubChem BioAssay
